Most compounds without a hit are left out; they make up all but 19% or so of the library.
IL1B secr inh = blocks inflammasome-driven IL-1 beta release; actives 4.7% (n = 360,000); THP-1 LPS/ATP IL-1B secretion, AlphaLISA, 16 h; stronger effect = lower value; activity change, % at 57.5 µM; in the data active means activity change below about -50%; inconclusive means mostly about -30% to -49%
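Secreted IL-1B measured by AlphaLISA bead assay after 16 h compound exposure of THP-1 cells; compounds (final up to 57.5 uM) added 1 h before LPS (250 ng/mL) and ATP (1.25 mM) stimulation; lower signal means less secretion.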
HT1080 IDH1KD tx = kills HT-1080 cells with IDH1 knockdown. HT-1080 IDH1 knockdown viability, ATP luminescence, 48 h. actives 2% (n = 360,000). Potency, µM (top dose mostly 46.1 µM), inactives show top-dose activity, negative = toxicity, most hits filed as cytotoxic;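 further: potency means the concentration at half of the fitted maximal effect; 0% = DMSO wells and -100% = cell-free medium wells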
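IDH1KD HT-1080 cells, 750/well, RPMI + 5% FBS; compound pinned after 2 h settling; 48 h, 37 °C; CellTiter-Glo luminescence; % activity normalised to DMSO and no-cell wells; curves fitted, classed by r2 and efficacy.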
HT1080NT lethal = kills 2HG-producing HT-1080-NT fibrosarcoma cells | actives 1.6% (n = 360,000) | Potency, µM (series often up to 46.1 µM), for inactives: at the top dose activity, negative = less viability, hits mostly cytotoxic | AID 686970 | HT-1080-NT fibrosarcoma viability, CellTiter-Glo ATP luminescence, 48 h;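 further: NT is the 2HG producing partner of a matched IDH1 knockdown line; potency means the concentration at half of the fitted maximal effect; 0% = DMSO-treated cells and -100% = media-only wells without cells; nearly all actives have a fitted effect of over 55% in size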
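750 cells/well, RPMI + 5% FBS; 2 h settle, compound pin-transfer, 48 h at 37 degrees C. CellTiter-Glo 10 min RT, luminescence. Normalized to DMSO and media-only wells.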
DT40 TDP1 CPT = DT40-hTDP1 cell growth loss with CPT. chicken DT40 Tdp1-/-;hTDP1 cells + 20 nM CPT, ATP luminescence, 48 h. Potency, µM (titrated, usually from 46.2 µM), inactives show at the top dose activity change, negative = growth inhibition, hits mostly inhibitors. actives 12% (n = 420,000). AID 686979; further: potency means the concentration at half of the fitted maximal effect; nearly all actives have a fitted effect of over 55% in size
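Chicken DT40 Tdp1-/- cells complemented with human TDP1, 400 cells/well, exposed to compounds plus 20 nM camptothecin for at least 48 h at 37 C; viability read as ATP content by CellTiter-Glo luminescence.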
DT40 TDP1 no CPT = qHTS for Inhibitors of human tyrosyl-DNA phosphodiesterase 1 (TDP1): qHTS in cells in absence of CPT; DT40 Tdp1-/- hTDP1 cells, no CPT, ATP luminescence, 48 h; Potency, µM (highest dose often 46.2 µM), inactives show at the top dose activity change, negative = growth inhibition, hits mostly inhibitors; actives 15% (n = 420,000); AID 686978, 2013; further: potency means the concentration at half of the fitted maximal effect; nearly all actives have a fitted effect of over 55% in size
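Camptothecin absent (DMSO only). Human TDP1-complemented DT40 knockout cells, 400 cells/well, 37 °C for minimum 48 hr; ATP measured via CellTiter-Glo, 30 min dark incubation, luminescence.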
Active calls of the source: *; i = inactive; ? = inconclusive; · = not tested or not shown; [ ] = another dose, or the depositor's remark. Unless noted, the call rests on the fitted dose curve; in most records, active means well fitted curve in the direction sought with a large enough effect; inconclusive means small, poorly fitted or top-dose-only effect, or another doubt; inactive means no such curve, though single readings can be large; an effect the other way counts as inactive or inconclusive. Unless noted, on the % scale 0 is the no-effect control and ±100 the full control effect.

SMILES	IL1B secr inh	HT1080 IDH1KD tx	HT1080NT lethal	DT40 TDP1 CPT	DT40 TDP1 no CPT
Cc1ccc(S(=O)(=O)N2CCOCC2)cc1NC(=O)COC(=O)c1cnc(Cl)c(Cl)c1	-87*	0%	1%	-8%	-12%
O=C(CSc1ncnc2c1cnn2-c1ccc(F)cc1)NCC1CCCO1 (centres undefined)	-17	-6%	-4%	?	?
Cc1cccc(C(=O)NCC(=O)OC(C)C(=O)Nc2ccc(Cl)cn2)c1 (centres undefined)	14	7%	10%	?	4%
CCCn1c2ccccc2c2cnn(CC(=O)NCCOC)c(=O)c21	-3	9%	7%	-19%	-15%
C[C@H]1COc2cccc(N3CCC[C@H]3CO)c2S(=O)(=O)N1	0	?	20%	-2%	-13%
Cc1ccc2c(c1)c(=O)c1ccccc1n2CCCC(=O)Nc1cc(Cl)ccc1C	·	·	·	?	16µM*
CCOc1ccc(S(=O)(=O)NCc2ccc3c(c2)CCN3C(=O)c2ccc(C)cc2)cc1	·	·	·	13µM*	9.2µM*
COc1cnc(-c2ccccn2)nc1Sc1c(Cl)cccc1Cl	33	7.9µM*	16µM*	0.65µM*	0.92µM*
NC1CCN(c2nc3c(cc2F)c(=O)c(C(=O)O)cn3-c2ccc(F)cc2F)C1 (centres undefined)	-25	-15%	?	16µM*	8.2µM*
CCCC[n+]1ccc(-c2nc3ccc([N+](=O)[O-])cc3[nH]2)cc1	20	5%	2%	4%	-24%
CN1C(=O)C2C(c3ccc(N(C)C)cc3)=NN(Cc3ccccc3)C2C1=O (centres undefined)	-1	2%	0%	13%	2%
CC(C)(CO)[C@@H](O)C(=O)NCCCO	·	·	·	-17%	5%
CCCOc1ccc(/C(O)=C2/C(=O)C(=O)N(CCCn3ccnc3)C2c2ccc(C)o2)cc1 (centres undefined)	1	7%	11%	13%	1%
CCN(CC)c1ccc(/C=C2\C=Cc3ccccc32)cc1	·	·	·	?	18µM*
CC(=O)N1c2ccc(S(=O)(=O)NCC3CCC(C(=O)N4CC(C)CC(C)C4)CC3)cc2CC1C (centres undefined)	31	0%	-16%	16µM*	13µM*
Cc1ccc(-c2c(C#N)c(N)n(-c3ccc(Cl)cc3)c(=O)c2C#N)cc1	-22	8%	19%	-21%	-10%
COc1cc(OC)c(C(=O)OCC(=O)Nc2ccc(S(=O)(=O)N3CCOCC3)cc2)cc1OC	-1	2%	3%	-1%	?
Cc1ccc(N2CC(C(=O)Nc3ccc(S(=O)(=O)N4CCOCC4)cc3)CC2=O)cc1Cl (centres undefined)	1	-17%	-10%	-17%	?
CN(C)c1c2ccccc2nc2c(F)c(F)c(F)c(F)c12	-96*	-3%	-2%	23µM*	21µM*
Cn1c(Cl)cnc1C1CC(=O)c2cc(Cl)ccc2O1 (centres undefined)	-95*	9.2µM*	?	4.1µM*	2.6µM*
CC(=O)Nc1cccc(-c2ccnc3c2CC(C(=O)Nc2ccccc2)O3)c1 (centres undefined)	?	15%	-1%	?	?
CCn1c(-c2ccc(C)cc2)nn(CC(=O)NCCc2ccccc2)c1=S	-12	-22%	-14%	2.9µM*	2.9µM*
CCOC(=O)Cc1csc(NC(=O)C(NC(=O)C2CCC(C)CC2)C(C)C)n1 (centres undefined)	23	-1%	3%	?	8.2µM*
CC(C)CN1CCC(C(=O)NC(c2ccc(F)cc2)c2ccc3ccccc3n2)CC1 (centres undefined)	?	-7%	-19%	?	23µM*
C/C(=N/NC(=O)c1ccc2c(c1)OCO2)c1cccc([N+](=O)[O-])c1	5	15%	10%	-9%	2%
SMILES	IL1B secr inh	HT1080 IDH1KD tx	HT1080NT lethal	DT40 TDP1 CPT	DT40 TDP1 no CPT
COc1ccc2c(c1)[nH]c1c(N3CCN(Cc4ccc5c(c4)OCO5)CC3)ncnc12	-105*	?	-19%	2.3µM*	1.6µM*
COc1ccccc1Cc1c(-c2ccc(OC)c(OC)c2)nc2c3ccccc3ccn12	-21	?	?	?	23µM*
CC(Cc1c[nH]c2ccccc12)C(=O)NCc1ccco1 (centres undefined)	5	20%	20%	-28%	-16%
O=S(=O)(c1ccc(S(=O)(=O)N2CCC(O)CC2)cc1)N1CCCC1	12	-1%	11%	1%	-1%
CN(C)c1ccc(CC(=O)N2CCCC(c3cc(C(=O)Nc4ccccc4)no3)C2)cc1 (centres undefined)	0	-1%	-13%	?	?
CN1CCN(Cc2nc3ccccc3c(=O)n2Cc2nc(-c3ccc4ccccc4c3)cs2)CC1	-95*	3.7µM*	5.8µM*	4.6µM*	2.3µM*
Cn1ncc2c(Nc3cccc(Cl)c3)nc(Nc3cccc(Cl)c3)nc21	-81*	21µM*	15µM*	16µM*	12µM*
COc1cccc(-c2ccc3c(N)c(C(=O)Nc4ccccc4C)sc3n2)c1	·	·	·	?	23µM*
CCC1CN(C(=O)Nc2ccc(C(=O)O)cc2)c2cc(Cl)ccc2O1 (centres undefined)	·	·	·	-27%	-29%
COc1ccc(S(=O)(=O)N2CC=C(C(=O)Nc3ccc(NC(C)=O)cc3)CC2)cc1	0	6%	-5%	13%	0%
CC(C)(C)OC(=O)NCc1ccc(NC(=O)c2nc[nH]c2C(=O)NCCN(CCNC(=O)c2[nH]cnc2C(=O)Nc2ccc(CNC(=O)OC(C)(C)C)cc2)CCNC(=O)c2[nH]cnc2C(=O)Nc2ccc(CNC(=O)OC(C)(C)C)cc2)cc1	-10	3%	11%	?	-19%
O=C(CCS(=O)(=O)c1ccccc1)N(Cc1cccnc1)c1nc2ccc(F)cc2s1	·	·	·	3.3µM*	5.8µM*
c1ccc(-c2csc3ncnc(N4CCc5ccccc5C4)c23)cc1	0	-6%	-10%	?	16µM*
CCOC(=O)c1c(NC(=O)COC(=O)c2cc(OC)c(OC)cc2[N+](=O)[O-])sc(C)c1C	22	-1%	3%	-22%	?
Cc1ccc(-n2c(O)c(/C=N/Nc3ccc(S(=O)(=O)N4CCOCC4)cc3[N+](=O)[O-])c3ccccc3c2=O)c(C)c1	-65*	?	12µM*	21µM*	12µM*
CNC(=O)Cn1c(C)cc(=O)c2cccc(C)c21	2	3%	4%	10%	-3%
COc1ccccc1CNC(=O)Cn1c(=O)oc2cc(S(=O)(=O)N3CCC(C)CC3)ccc21	·	·	·	5.2µM*	2.9µM*
O=C(Nc1nccs1)C(Br)C(Br)c1ccccc1 (centres undefined)	-86*	?	-4%	10µM*	21µM*
CCC(=O)N1CCc2cc(CNS(=O)(=O)c3ccccc3F)ccc21	·	·	·	-25%	3%
COc1cc(OC)c(NC(=O)c2ccccc2F)cc1Cl	13	-6%	-2%	-11%	-21%
CCc1nn2cc(C(=O)c3cc(Cl)ccc3O)cnc2c1-c1ccc(F)cc1	-77*	?	?	?	?
Cc1ccc(-c2csc(NC(=O)c3c(C)noc3C)n2)cc1	-18	0%	-4%[9.24 µM]	?	9.2µM*

Screening data from PubChem BioAssay.
